This is a sample that favours compounds with a hit; in the whole collection about 12% have one here.
G9a inh = inhibitors of human histone lysine methyltransferase G9a; Q96KQ7; G9a H3K9 monomethylation, AlphaScreen, 2 h; Potency, µM (highest dose often 102 µM), inactives show at the top dose activity, negative = inhibition, hits mostly inhibitors; actives 8.8% (n = 350,000); note: % is set by controls: 0 for no effect and ±100 for the full control effect; nearly all actives have a fitted effect of over 75% in size
Target sequence (Q96KQ7 913-1193 limits assumed): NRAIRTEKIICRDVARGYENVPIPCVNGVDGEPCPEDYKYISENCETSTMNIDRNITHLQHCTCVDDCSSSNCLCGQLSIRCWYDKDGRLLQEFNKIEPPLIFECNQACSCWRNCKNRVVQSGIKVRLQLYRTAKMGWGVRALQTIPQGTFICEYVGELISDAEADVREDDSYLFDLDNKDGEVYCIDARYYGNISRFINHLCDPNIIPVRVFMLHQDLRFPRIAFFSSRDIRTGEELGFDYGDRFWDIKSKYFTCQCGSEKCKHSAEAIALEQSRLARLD
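Compounds were preincubated with 20 nM G9a for 15 min, after which biotinylated H3K9 peptide (500 nM) and SAM (20 uM) started a 2 h room-temperature reaction. Monomethylated product was quantified by antibody-based AlphaScreen chemiluminescence.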
JMJD2A Tudor = blocks the human JMJD2A Tudor domain; O75164; actives 4.4% (n = 390,000); AlphaScreen JMJD2A-Tudor / H3K4me3 peptide binding; AID 504339; Potency, µM (highest dose often 114 µM), inactives show at the highest dose activity change, negative = inhibition, most hits filed as inhibitors; note: % is set by controls: 0 for no effect and ±100 for the full control effect; nearly all actives have a fitted effect of over 50% in size
HP1b binding inh = inhibitors of HP1-beta chromodomain binding to methylated histone tails. P83916. actives 0.56% (n = 390,000). AlphaScreen HP1-beta / biotin-H3K9me3 peptide binding. Potency, µM (top dose mostly 114 µM), for inactives: at the top dose activity change, negative = inhibition, usual class: inhibitors; note: nearly all actives have a fitted effect of over 70% in size
Target sequence (P83916 whole entry, looked up): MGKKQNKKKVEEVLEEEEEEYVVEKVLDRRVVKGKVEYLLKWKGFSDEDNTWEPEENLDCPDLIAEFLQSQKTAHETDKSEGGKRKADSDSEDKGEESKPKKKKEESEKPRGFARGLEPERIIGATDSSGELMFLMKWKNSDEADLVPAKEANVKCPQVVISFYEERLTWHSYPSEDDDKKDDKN
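AlphaScreen: HP1-beta (50 nM) preformed 30 min with biotin-H3(1-18)K9me3 peptide (50 nM) in PBS pH 7.4, 0.01% Tween-20. Compound added for 30 min at RT, then streptavidin donor/nickel chelate acceptor beads (10 ug/mL) for 30 min.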
BAZ2B block = blocks human BAZ2B; AlphaScreen BAZ2B-H3K14Ac peptide displacement; Potency, µM (top dose mostly 114 µM), without a hit: at the highest dose activity change, negative = inhibition, usual class: inhibitors; Q9UIF8; actives 4.4% (n = 360,000); AID 504333; note: % is set by controls: 0 for no effect and ±100 for the full control effect; nearly all actives have a fitted effect of over 60% in size
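In this displacement format the biotinylated H3(5-23) peptide acetylated at Lys14 serves as ligand at 50 nM, with BAZ2B at 50 nM in PBS pH 7.4 containing 0.01% Tween-20. Donor and acceptor beads are 10 ug/mL final.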
Sfp inh = inhibitors of Bacillus subtilis Sfp phosphopantetheinyl transferase; Potency, µM, without a hit: largest response in the series, negative = inhibition, most hits filed as inhibitors; Biochemical Sfp PPTase activity, qHTS; actives 3.5% (n = 310,000); Q9F4F7;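 note: the enzyme is Sfp with the accession as filed and its product quenches rhodamine fluorescence; 0% = enzyme reaction without inhibitor and -100% = no enzyme wells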
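Fluorescence-quenching assay: 15 nM Sfp-PPTase preincubated 15 min at room temperature with compound, then 5 uM rhodamine-CoA and 12.5 uM BHQ-2-labelled YbbR peptide added. Fluorescence (ex 525/em 598 nm) read at start and after 30 min; difference gives rate.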
* = called active by the depositor; ? = inconclusive; . = no result shown; [ ] = another dose, or the depositor's remark. Calls come from the whole dose curve; as a rule, active = well fitted curve in the direction sought with a large enough effect; inconclusive = small, poorly fitted or top-dose-only effect, or another doubt; inactive = no such curve, though single readings can be large; an effect the other way counts as inactive or inconclusive. Potency is the fitted concentration of half-maximal effect.

SMILES	G9a inh	JMJD2A Tudor	HP1b binding inh	BAZ2B block	Sfp inh
C=CCN1C(=O)C2C(C(=O)NC3CCCCC3)C3C=CC2(O3)C1C(=O)NC1CCCC1 (centres undefined)	-4%	-7%	18%	1%	8%
COc1ccc(S(=O)(=O)CCC(=O)Nc2c(C)cccc2C)cc1	40µM*	-9%	36%	2%	-19%
Cn1c(N)c(C(=O)COC(=O)c2cc(-c3ccco3)nc3ccccc23)c(=O)n(Cc2ccccc2)c1=O	7.9µM*	.	.	?	45µM*
Cc1nc(CNC(=O)CC2C(=O)NCCN2Cc2ccc(F)cc2)cs1 (centres undefined)	50µM*	0%	53%	-20%	4%
COc1ccc2oc(=O)c(-c3csc(/C(C#N)=C/c4ccc(F)cc4)n3)cc2c1	5%[59 µM]	-6%	32%	4%	.
C/C(N)=C(/C#N)C(=O)COC(=O)c1ccc(O)cc1	-1%	-5%	21%	-6%	3%
CCOc1ccc2nc(N(CCN(C)C)C(=O)c3ccc4c(c3)CCCC4)sc2c1	40µM*	35µM*	-15%	?	50µM*
CC1CCN(c2ccc3nnc(CCC(=O)NCCCOC(C)C)n3n2)CC1	15%	-5%	43%	-11%	2%
O=C1CC(c2ccc(Cl)cc2)n2nc(N3C(=O)c4ccccc4C3=O)nc2N1 (centres undefined)	-33%[59 µM]	?	25%	79µM*	-28%
COC(=O)C1=C(C)N=C2SC(C#N)=C(N)N2C1c1cc(OC)c(OC)c(OC)c1 (centres undefined)	-1%	-20%	9%	-1%	3%
C/C(CCc1ccc2c(c1)OCO2)=N\NC(=O)c1ccccc1	-6%[59 µM]	-22%	0%	0%	1%
COC(=O)C1=C(C)N(CCc2ccccc2)C(=O)C1	?	-6%	32%	12%	6%
COc1ccc(CN2C(=O)c3cccnc3C2Nc2cc(Cl)c(OC)cc2OC)cc1 (centres undefined)	45µM*	35µM*	?	50µM*	-27%
COc1cccc(S(=O)(=O)N2CCN(C(=O)c3ccco3)CC2)c1	?	-3%	48%	?	?
COn1c(=O)c(-c2ccccc2)[n+]([O-])c2ccccc21	11%	-22%	-18%	1%	8%
CCCC(=O)c1ccc(N2CCCCCC2)c(F)c1	44%[59 µM]	120%	183%	115%	-11%
CCOc1ccccc1N(CC)C(=O)Cn1ncc2c1-c1ccccc1OC2	4%[59 µM]	0%	43%	-10%	.
CC(NC(=O)/C(C#N)=C/c1ccc(C(=O)O)cc1)c1ccccc1 (centres undefined)	-27%[0.0925 µM]	-21%	35%	-9%	-6%
Cc1nn(Cc2c(Cl)cccc2Cl)c(C)c1NC(=O)Cn1nc([N+](=O)[O-])c(Cl)c1C	0%[59 µM]	-5%	24%	2%	0%
COc1ccccc1Oc1c(NS(=O)(=O)c2ccc(C(C)(C)C)cc2)nc(-c2ncccn2)nc1OCCO	10%[12.7 µM]	.	.	.	56µM*
COc1ccccc1N1CCN(Cc2nc(-c3cc(OC)c(OC)c(OC)c3)no2)CC1	?	-24%	29%	?	.
Cc1ccc(-c2nc3ccc([N+](=O)[O-])cc3[nH]2)cc1	?	-33%	13%	-35%	10%
N#CC(C#N)=C1c2cc(S(N)(=O)=O)ccc2-c2ccc(S(N)(=O)=O)cc21	18µM*	-8%	36%	-37%	40µM*
Cc1cc(C#N)c(C)n1-c1cc(S(=O)(=O)N2CCOCC2)ccc1N1CCCC1	6.3µM*	?	-63%	-37%	40µM*
Cc1ccc(CN2CCN(/N=C/c3ccc(C(F)(F)F)cc3)CC2)cc1	6%[59 µM]	?	?	-34%	0%
SMILES	G9a inh	JMJD2A Tudor	HP1b binding inh	BAZ2B block	Sfp inh
C/C(CC(=O)Nc1ccc2c(c1)OCCO2)=N\NC(=O)c1cccc(O)c1	20%	-21%	5%	-2%	10%
Cn1c(-c2nonc2NC(=O)c2ccc(C(C)(C)C)cc2)nc2ccccc21	10%	.	.	1%	3%
Cc1cc(N/N=C/c2ccc(N(C)C)cc2)nc(NCc2ccccc2)n1	-4%	?	-10%	13µM*	20µM*
COc1ccccc1C1C2=C(N=c3s/c(=C/c4cccc(OCC(=O)O)c4)c(=O)n31)c1ccccc1CC2 (centres undefined)	14µM*	35µM*	?	50µM*	79µM*
CCOc1ccccc1C(=O)Nc1cccc(-c2nc3ccccc3s2)c1	?	1%	17%	3%	.
CCN(CC)c1ccc(NC(=O)COCc2cc(-c3ccc4c(c3)OCO4)on2)c(C)c1	4.5µM*	20µM*	?	22µM*	.
CN1CCN(c2ncnc3c2c(-c2ccccc2)cn3-c2ccc(F)cc2)CC1	45µM*	?	-16%	?	-12%
COc1ccc(CCNC(=S)NC(=O)c2ccccc2)cc1C	56µM*	-28%	12%	?	-11%
CCOC(=O)C(c1ccccc1)N1CCN(c2ccc(OC)cc2)CC1 (centres undefined)	?	-18%[11.4 µM]	-8%	?	-13%
c1cc(SSc2ccncc2)ccn1	0.56µM*	14µM*	?	?	35µM*
CCc1nnc(NC(=O)CSc2ccc(Cl)cc2)s1	4%	-5%	20%	?	2%
CCn1c(C(=O)N2CCC(C(=O)NCc3ccc4c(c3)OCO4)CC2)cc2sccc21	45µM*	?	13%	-36%	3%
COc1cnc(-c2ccccn2)[nH]c1=O	34%	40µM*	31%	1.3µM*	10µM*
CCOc1ccc(/C=N/OCC(=O)Nc2cc(S(=O)(=O)N3CCOCC3)ccc2OC)cc1	.	-15%	31%	.	.
CCCCc1ccc(C(=O)Nc2ccc3nc(N(CC)CC)cc(C)c3c2)cc1	30%[59 µM]	5%	69%	14%	.
O=C1/C(=C/c2ccc(F)cc2)CCC1C1CCCC1 (centres undefined)	0%[59 µM]	21%	49%	9%	0%
COc1ccc(/C=C2/N=C(SC3CCOC3=O)N(c3cccc(OC)c3)C2=O)cc1 (centres undefined)	-22%	-23%	39%	21%	-9%
Cc1ccc(S(=O)(=O)CCC(=O)Nc2nnc(-c3ccco3)o2)cc1	25µM*	18µM*	28%	?	.
COCCNC(=O)c1c(CSc2ccc(F)cc2)noc1C(=O)NCc1ccccc1	-7%[12.7 µM]	-20%	30%	15%	0%
Cc1ccc(CN=c2c([N+](=O)[O-])nn(-c3cccc(C)c3)n2O)cc1	-3%	35µM*	?	?	11%
O=C(c1cc(-c2ccc(Br)cc2)nc2ccccc12)N1CCN(c2ccccc2O)CC1	50µM*	?	-18%	-12%	.
O=C(CNC(=O)c1cccc(OC(F)F)c1)OCC(=O)c1ccccc1	5%	-7%	28%	.	10%
O=C(N/N=C(\c1ccccc1)c1ccccn1)c1cccc([N+](=O)[O-])c1	-1%	?	20%	25µM*	11%
CCOC(=O)c1nn(-c2ccccc2C)c(=O)c(C#N)c1C	89µM*	-5%	21%	6%	0%

Bioassay records: PubChem, National Center for Advancing Translational Sciences (NCATS)
